We go through 39 compounds from the supplement of paper PMC4840960.

Counter-ions that a name gives are not always drawn.

The first test concerns E18 rat cortical neuron-glia co-culture. Description: fiber score / MBP score (myelination specific beyond OL differentiation) (ratio); higher = more myelination-specific MBP alignment. As to conditions: 1 µM; treatment time: 8 days (DIV5-DIV13). In outline: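 Library compounds were applied at 1 or 5 µM in myelination medium, DIV5 to DIV13, to primary E18 rat cortical co-cultures grown at 20,000 cells/well in 96-well plates. After 4 % paraformaldehyde fixation and MBP/Olig2/DAPI immunostaining, four 10X fields per well in duplicate wells were scored. Each value is continuous MBP fiber length per Olig2+ nucleus divided by thresholded MBP area × intensity per Olig2+ nucleus.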
Take `Brc1c(NC2=NCCN2)ccc2nccnc12` [Brimonidine]: the “fiber score / MBP score” value stood at 0.915.
Same read-out and setting: next, `C[C@@H]1C[C@H]2[C@@H]3C[C@H](F)C4=CC(=O)C(Cl)=C[C@]4(C)[C@@]3(F)[C@@H](O)C[C@]2(C)[C@@]1(O)C(=O)CO` [Halometasone hydrate]: 0.566; `Clc1ccc2c(c1)CCc1cccnc1C2=C1CCNCC1` [Desloratadine]: 0.902; `COC(=O)C1=C(C)NC(C)=C(C(=O)OCCN(C)Cc2ccccc2)C1c1cccc([N+](=O)[O-])c1` (stereo not drawn) [Nicardipine]: 0.629.
Same read-out and setting: the value for `Nc1c2c(nc3ccccc13)CCCC2` [Tacrine] was 0.655.
As to `CC(C)(C#N)c1cc(Cn2cncn2)cc(C(C)(C)C#N)c1` [Anastrozole], the “fiber score / MBP score” value is 0.803.
As for `CCCCCCNC(=O)n1cc(F)c(=O)[nH]c1=O` [Carmofur], the “fiber score / MBP score” value was determined as 0.54.
With `C[C@](N)(Cc1ccc(O)c(O)c1)C(=O)O` [Methyldopa], the “fiber score / MBP score” value amounted to 1.28.
Consider `CNS(=O)(=O)Cc1ccc2[nH]cc(CCN(C)C)c2c1` [Sumatriptan], for which the “fiber score / MBP score” value was determined as 0.873.
In the case of `OC(CCN1CCCC1)(c1ccccc1)C1CCCCC1` (stereo not drawn) [Procyclidine], the “fiber score / MBP score” value was 1.03.
Same read-out and setting: next, `Cc1noc(NS(=O)(=O)c2ccc(N)cc2)c1C` [Sulfisoxazole]: 0.958; `CN1[C@@H](CC(=O)c2ccccc2)CCC[C@H]1C[C@H](O)c1ccccc1` [Lobeline]: 0.981.
Same read-out and setting: next, `CC[N+](C)(C)c1cccc(O)c1` [Edrophonium]: 0.813; `Cc1onc(-c2c(Cl)cccc2Cl)c1C(=O)N[C@@H]1C(=O)N2[C@@H]1SC(C)(C)[C@@H]2C(=O)O` [Dicloxacillin]: 1.04; `CC1=Nc2ccc(Cl)cc2S(=O)(=O)N1` [Diazoxide]: 1.25.
As for `CC(C)(C(=O)O)c1ccc(C(O)CCCN2CCC(C(O)(c3ccccc3)c3ccccc3)CC2)cc1` (stereo not drawn) [Fexofenadine], the “fiber score / MBP score” value worked out at 0.774.
Still for that read-out and setting: next, `CN1CCc2cc(Cl)c(O)cc2C(c2ccccc2)C1` (stereo not drawn): 0.959; `Clc1ccccc1C(c1ccccc1)(c1ccccc1)n1ccnc1` [Clotrimazole]: 0.906.
In the case of `COc1ccc(/C=C/C(=O)Nc2ccccc2C(=O)O)cc1OC` [Tranilast], the “fiber score / MBP score” value came to 0.857.
Consider `CN(C)CCc1c[nH]c2ccc(Cn3cncn3)cc12` [Rizatriptan], for which the “fiber score / MBP score” value amounted to 0.516.
In the case of `NC(=O)N1c2ccccc2C=Cc2ccccc21` [Carbamazepine], the “fiber score / MBP score” value turned out to be 0.735.
Consider `COc1cc(C(=O)NS(=O)(=O)c2ccccc2C)ccc1Cc1cn(C)c2ccc(NC(=O)OC3CCCC3)cc12` [Zafirlukast], for which the “fiber score / MBP score” value came to 0.627.
Consider `O=C(O)c1cccnc1` [Niacin], for which the “fiber score / MBP score” value worked out at 1.05.
`CCCc1nc2c(C)cc(-c3nc4ccccc4n3C)cc2n1Cc1ccc(-c2ccccc2C(=O)O)cc1` [Telmisartan]: the “fiber score / MBP score” value turned out to be 0.729.
On to `Cc1ccc(-c2cc(C(F)(F)F)nn2-c2ccc(S(N)(=O)=O)cc2)cc1` [Celecoxib], for which the “fiber score / MBP score” value came out at 0.757.
With `COc1ccc([C@@H]2Sc3ccccc3N(CCN(C)C)C(=O)[C@@H]2OC(C)=O)cc1` [Diltiazem], the “fiber score / MBP score” value was 0.782.
The same measure, in the same setting: next, `CNC(=C[N+](=O)[O-])NCCSCc1ccc(CN(C)C)o1` [Ranitidine]: 0.594; `CCCc1nc(C(C)(C)O)c(C(=O)O)n1Cc1ccc(-c2ccccc2-c2nnn[nH]2)cc1` [Olmesartan]: 0.778.
Same read-out and setting: the value for `NS(=O)(=O)c1cc(C2(O)NC(=O)c3ccccc32)ccc1Cl` (stereo not drawn) [Chlorthalidone] was 1.29.
On to `O=C1Nc2ccccc2/C1=C1/Nc2ccccc2C1=O` [Indirubin], for which the “fiber score / MBP score” value is 0.896.
Still for that read-out and setting: the value for `CNCC[C@@H](Oc1ccccc1C)c1ccccc1` [Atomoxetine] was 0.774; that for `C[C@]12CCC(=O)C=C1CC[C@@H]1[C@@H]2[C@@H](O)C[C@@]2(C)[C@H]1CC[C@]2(O)C(=O)COC(=O)CCC(=O)O` [Cortisol succinate] was 0.943.
With `C#C[C@]1(O)CC[C@H]2[C@@H]3CCC4=CC(=O)CC[C@@H]4[C@H]3CC[C@@]21C` [Norethindrone], the “fiber score / MBP score” value came out at 0.894.
Take `OCCOCCN1CCN(C(c2ccccc2)c2ccc(Cl)cc2)CC1` (stereo not drawn) [Hydroxyzine pamoate salt]: the “fiber score / MBP score” value was 0.154.
On the same count and under the same terms, the value for `O=S(=O)(O)CCS` [Mesna] was 0.768; that for `CN1CCN(C2=Nc3cc(F)ccc3Cc3ccccc32)CC1` [Fluperlapine] was 1.15; that for `COc1cc(/C=C/c2ccc(O)cc2)cc(OC)c1` [Pterostilbene] was 0.637.
For the compound `NS(=O)(=O)c1cc2c(cc1Cl)NCNS2(=O)=O` [Hydrochlorothiazide], the “fiber score / MBP score” value came to 0.749.
Regarding `N=C(N)N` [Guanidine], the “fiber score / MBP score” value came to 0.765.

Staying with this test, now noted: 5 µM; treatment time: 8 days (DIV5-DIV13).
Turning to `Brc1c(NC2=NCCN2)ccc2nccnc12` [Brimonidine], the “fiber score / MBP score” value worked out at 0.784.
The same measure, in the same setting: the value for `C[C@@H]1C[C@H]2[C@@H]3C[C@H](F)C4=CC(=O)C(Cl)=C[C@]4(C)[C@@]3(F)[C@@H](O)C[C@]2(C)[C@@]1(O)C(=O)CO` [Halometasone hydrate] was 0.394.
On to `Clc1ccc2c(c1)CCc1cccnc1C2=C1CCNCC1` [Desloratadine], for which the “fiber score / MBP score” value came out at 0.803.
The same measure, in the same setting: the value for `COC(=O)C1=C(C)NC(C)=C(C(=O)OCCN(C)Cc2ccccc2)C1c1cccc([N+](=O)[O-])c1` (stereo not drawn) [Nicardipine] was 0.824.
Consider `Nc1c2c(nc3ccccc13)CCCC2` [Tacrine], for which the “fiber score / MBP score” value is 0.566.
For `CC(C)(C#N)c1cc(Cn2cncn2)cc(C(C)(C)C#N)c1` [Anastrozole], the “fiber score / MBP score” value was determined as 0.734.
Regarding `CCCCCCNC(=O)n1cc(F)c(=O)[nH]c1=O` [Carmofur], the “fiber score / MBP score” value was found to be 0.729.
Turning to `C[C@](N)(Cc1ccc(O)c(O)c1)C(=O)O` [Methyldopa], the “fiber score / MBP score” value came out at 0.884.
For the compound `CNS(=O)(=O)Cc1ccc2[nH]cc(CCN(C)C)c2c1` [Sumatriptan], the “fiber score / MBP score” value was determined as 0.861.
The same measure, in the same setting: next, `OC(CCN1CCCC1)(c1ccccc1)C1CCCCC1` (stereo not drawn) [Procyclidine]: 1.05.
On to `Cc1noc(NS(=O)(=O)c2ccc(N)cc2)c1C` [Sulfisoxazole], for which the “fiber score / MBP score” value worked out at 0.834.
As to `CN1[C@@H](CC(=O)c2ccccc2)CCC[C@H]1C[C@H](O)c1ccccc1` [Lobeline], the “fiber score / MBP score” value was determined as 0.451.
Still for that read-out and setting: the value for `CC[N+](C)(C)c1cccc(O)c1` [Edrophonium] was 0.982; that for `Cc1onc(-c2c(Cl)cccc2Cl)c1C(=O)N[C@@H]1C(=O)N2[C@@H]1SC(C)(C)[C@@H]2C(=O)O` [Dicloxacillin] was 0.655; that for `CC1=Nc2ccc(Cl)cc2S(=O)(=O)N1` [Diazoxide] was 0.573.
On to `CC(C)(C(=O)O)c1ccc(C(O)CCCN2CCC(C(O)(c3ccccc3)c3ccccc3)CC2)cc1` (stereo not drawn) [Fexofenadine], for which the “fiber score / MBP score” value was 0.82.
`CN1CCc2cc(Cl)c(O)cc2C(c2ccccc2)C1` (stereo not drawn): the “fiber score / MBP score” value came out at 0.975.
Turning to `Clc1ccccc1C(c1ccccc1)(c1ccccc1)n1ccnc1` [Clotrimazole], the “fiber score / MBP score” value came to 1.15.
For `COc1ccc(/C=C/C(=O)Nc2ccccc2C(=O)O)cc1OC` [Tranilast], the “fiber score / MBP score” value came to 0.89.
Consider `CN(C)CCc1c[nH]c2ccc(Cn3cncn3)cc12` [Rizatriptan], for which the “fiber score / MBP score” value was 0.414.
Regarding `NC(=O)N1c2ccccc2C=Cc2ccccc21` [Carbamazepine], the “fiber score / MBP score” value worked out at 0.902.
The same measure, in the same setting: next, `COc1cc(C(=O)NS(=O)(=O)c2ccccc2C)ccc1Cc1cn(C)c2ccc(NC(=O)OC3CCCC3)cc12` [Zafirlukast]: 0.714; `O=C(O)c1cccnc1` [Niacin]: 0.998.
Turning to `CCCc1nc2c(C)cc(-c3nc4ccccc4n3C)cc2n1Cc1ccc(-c2ccccc2C(=O)O)cc1` [Telmisartan], the “fiber score / MBP score” value was 0.799.
Take `Cc1ccc(-c2cc(C(F)(F)F)nn2-c2ccc(S(N)(=O)=O)cc2)cc1` [Celecoxib]: the “fiber score / MBP score” value came out at 1.01.
With `COc1ccc([C@@H]2Sc3ccccc3N(CCN(C)C)C(=O)[C@@H]2OC(C)=O)cc1` [Diltiazem], the “fiber score / MBP score” value came out at 0.558.
`CNC(=C[N+](=O)[O-])NCCSCc1ccc(CN(C)C)o1` [Ranitidine]: the “fiber score / MBP score” value was found to be 1.03.
Take `CCCc1nc(C(C)(C)O)c(C(=O)O)n1Cc1ccc(-c2ccccc2-c2nnn[nH]2)cc1` [Olmesartan]: the “fiber score / MBP score” value turned out to be 0.698.
The same measure, in the same setting: the value for `NS(=O)(=O)c1cc(C2(O)NC(=O)c3ccccc32)ccc1Cl` (stereo not drawn) [Chlorthalidone] was 1.09.
Turning to `O=C1Nc2ccccc2/C1=C1/Nc2ccccc2C1=O` [Indirubin], the “fiber score / MBP score” value was found to be 0.71.
Take `CNCC[C@@H](Oc1ccccc1C)c1ccccc1` [Atomoxetine]: the “fiber score / MBP score” value is 0.721.
Same read-out and setting: the value for `C[C@]12CCC(=O)C=C1CC[C@@H]1[C@@H]2[C@@H](O)C[C@@]2(C)[C@H]1CC[C@]2(O)C(=O)COC(=O)CCC(=O)O` [Cortisol succinate] was 1.41.
Turning to `C#C[C@]1(O)CC[C@H]2[C@@H]3CCC4=CC(=O)CC[C@@H]4[C@H]3CC[C@@]21C` [Norethindrone], the “fiber score / MBP score” value worked out at 0.877.
Same read-out and setting: next, `OCCOCCN1CCN(C(c2ccccc2)c2ccc(Cl)cc2)CC1` (stereo not drawn) [Hydroxyzine pamoate salt]: 0.28; `O=S(=O)(O)CCS` [Mesna]: 0.877; `CN1CCN(C2=Nc3cc(F)ccc3Cc3ccccc32)CC1` [Fluperlapine]: 0.587.
Turning to `COc1cc(/C=C/c2ccc(O)cc2)cc(OC)c1` [Pterostilbene], the “fiber score / MBP score” value is 0.668.
For the compound `NS(=O)(=O)c1cc2c(cc1Cl)NCNS2(=O)=O` [Hydrochlorothiazide], the “fiber score / MBP score” value is 0.819.
On to `N=C(N)N` [Guanidine], for which the “fiber score / MBP score” value was 0.71.
